The full data set covers some 7,900 targets. This sample favours those with a hit. About 0.6% of all pairs of compound and target were hits.
These targets were tested with Cc1ccc(C(=O)N(CCCN)[C@@H](c2nc3cc(Cl)ccc3c(=O)n2Cc2ccccc2)C(C)C)cc1 [ispinesib] (assay: log2 fold change, soluble protein after heating vs DMSO (PISA); higher = thermal stabilisation; K562 cells, 10 uM, 30 min; active = over 0.2 and 3.5 SD of the protein, either way, in both replicates (recomputed)).
Procedure, shortened: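 Quantification of soluble protein used TMTpro 16plex LC-MS/MS, with channel sums equalised. Samples were the supernatant after 21,000xg for 90 min of pooled aliquots from K562 cells (2×10^6 cells/mL) treated with 10 μM compound for 30 min, heated for 3 min over 48°C-58°C, and extracted in PBS with 0.5% NP-40 at 4°C. Values, from duplicates, describe thermal stability against control samples on a log2 fold-change scale.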
Chain of UniProt Q9BQI3 (Q9BQI3 whole entry, looked up): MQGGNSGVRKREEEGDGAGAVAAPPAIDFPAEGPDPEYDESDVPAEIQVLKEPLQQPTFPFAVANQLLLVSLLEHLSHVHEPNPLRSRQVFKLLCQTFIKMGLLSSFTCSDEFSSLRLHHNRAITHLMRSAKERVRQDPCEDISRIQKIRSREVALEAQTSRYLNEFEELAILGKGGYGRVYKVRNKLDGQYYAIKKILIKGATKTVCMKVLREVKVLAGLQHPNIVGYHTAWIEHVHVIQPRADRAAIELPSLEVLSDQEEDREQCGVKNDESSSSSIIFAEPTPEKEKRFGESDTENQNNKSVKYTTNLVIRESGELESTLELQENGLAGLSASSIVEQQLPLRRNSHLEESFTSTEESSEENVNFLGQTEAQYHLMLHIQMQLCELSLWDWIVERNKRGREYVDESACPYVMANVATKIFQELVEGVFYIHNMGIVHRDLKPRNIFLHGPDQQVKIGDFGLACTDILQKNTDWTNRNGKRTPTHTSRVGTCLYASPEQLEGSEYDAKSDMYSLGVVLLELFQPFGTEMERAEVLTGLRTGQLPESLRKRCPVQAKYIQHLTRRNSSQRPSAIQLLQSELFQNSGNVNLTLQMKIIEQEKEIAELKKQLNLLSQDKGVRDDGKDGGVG
Chain of UniProt Q8NF50 (Q8NF50 whole entry, looked up): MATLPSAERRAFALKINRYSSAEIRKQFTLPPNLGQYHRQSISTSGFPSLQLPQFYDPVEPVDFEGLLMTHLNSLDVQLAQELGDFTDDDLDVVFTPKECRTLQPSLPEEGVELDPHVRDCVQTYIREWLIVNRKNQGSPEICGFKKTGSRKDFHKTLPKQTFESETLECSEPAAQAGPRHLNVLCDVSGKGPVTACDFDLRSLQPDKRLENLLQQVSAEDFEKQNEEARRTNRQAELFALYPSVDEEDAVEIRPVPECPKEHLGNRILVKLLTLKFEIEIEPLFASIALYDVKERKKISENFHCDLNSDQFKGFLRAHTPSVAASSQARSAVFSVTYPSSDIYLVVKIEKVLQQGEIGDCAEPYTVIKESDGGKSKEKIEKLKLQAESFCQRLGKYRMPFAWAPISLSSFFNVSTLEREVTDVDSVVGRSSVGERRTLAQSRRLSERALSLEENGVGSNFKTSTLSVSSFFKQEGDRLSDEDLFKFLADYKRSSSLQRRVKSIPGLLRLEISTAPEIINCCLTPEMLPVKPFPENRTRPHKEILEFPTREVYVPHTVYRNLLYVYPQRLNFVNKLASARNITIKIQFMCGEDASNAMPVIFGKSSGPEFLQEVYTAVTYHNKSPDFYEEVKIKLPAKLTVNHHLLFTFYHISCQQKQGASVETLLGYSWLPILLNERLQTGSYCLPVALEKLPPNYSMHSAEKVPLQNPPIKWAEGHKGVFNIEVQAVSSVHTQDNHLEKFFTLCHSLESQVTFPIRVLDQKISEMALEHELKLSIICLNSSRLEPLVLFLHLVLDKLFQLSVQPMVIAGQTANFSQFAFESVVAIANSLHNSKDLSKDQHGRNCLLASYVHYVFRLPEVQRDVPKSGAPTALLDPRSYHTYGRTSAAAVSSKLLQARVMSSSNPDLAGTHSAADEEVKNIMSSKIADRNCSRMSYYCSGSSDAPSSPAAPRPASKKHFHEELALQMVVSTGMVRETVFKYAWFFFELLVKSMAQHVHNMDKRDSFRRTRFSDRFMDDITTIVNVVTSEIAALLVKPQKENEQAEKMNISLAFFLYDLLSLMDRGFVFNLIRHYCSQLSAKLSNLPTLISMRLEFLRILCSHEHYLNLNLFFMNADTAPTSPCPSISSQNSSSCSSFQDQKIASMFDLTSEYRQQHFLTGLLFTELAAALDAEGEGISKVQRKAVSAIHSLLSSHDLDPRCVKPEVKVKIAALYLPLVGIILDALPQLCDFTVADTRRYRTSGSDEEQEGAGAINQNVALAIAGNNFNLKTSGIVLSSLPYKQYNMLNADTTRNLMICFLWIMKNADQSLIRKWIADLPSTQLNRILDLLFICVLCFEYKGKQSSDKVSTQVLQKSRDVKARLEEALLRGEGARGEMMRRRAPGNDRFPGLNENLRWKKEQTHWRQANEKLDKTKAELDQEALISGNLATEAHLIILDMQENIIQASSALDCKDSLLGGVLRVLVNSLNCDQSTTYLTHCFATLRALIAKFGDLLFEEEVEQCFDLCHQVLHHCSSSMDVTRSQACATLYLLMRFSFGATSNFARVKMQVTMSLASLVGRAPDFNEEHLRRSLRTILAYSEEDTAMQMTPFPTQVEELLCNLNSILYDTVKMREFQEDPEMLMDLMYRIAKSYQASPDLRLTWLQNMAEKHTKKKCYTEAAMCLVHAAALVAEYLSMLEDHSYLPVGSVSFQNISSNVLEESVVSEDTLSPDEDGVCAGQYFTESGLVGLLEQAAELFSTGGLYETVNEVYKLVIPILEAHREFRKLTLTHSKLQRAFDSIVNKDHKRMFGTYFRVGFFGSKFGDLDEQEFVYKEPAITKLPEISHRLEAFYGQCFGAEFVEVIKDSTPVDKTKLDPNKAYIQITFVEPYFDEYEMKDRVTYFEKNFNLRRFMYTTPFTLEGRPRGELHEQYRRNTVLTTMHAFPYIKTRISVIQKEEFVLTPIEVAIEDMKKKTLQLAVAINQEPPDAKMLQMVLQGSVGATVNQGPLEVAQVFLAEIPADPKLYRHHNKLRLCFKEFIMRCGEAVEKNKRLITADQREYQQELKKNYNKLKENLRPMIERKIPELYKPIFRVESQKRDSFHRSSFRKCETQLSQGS
Chain of UniProt Q6UX07 (Q6UX07 whole entry, looked up): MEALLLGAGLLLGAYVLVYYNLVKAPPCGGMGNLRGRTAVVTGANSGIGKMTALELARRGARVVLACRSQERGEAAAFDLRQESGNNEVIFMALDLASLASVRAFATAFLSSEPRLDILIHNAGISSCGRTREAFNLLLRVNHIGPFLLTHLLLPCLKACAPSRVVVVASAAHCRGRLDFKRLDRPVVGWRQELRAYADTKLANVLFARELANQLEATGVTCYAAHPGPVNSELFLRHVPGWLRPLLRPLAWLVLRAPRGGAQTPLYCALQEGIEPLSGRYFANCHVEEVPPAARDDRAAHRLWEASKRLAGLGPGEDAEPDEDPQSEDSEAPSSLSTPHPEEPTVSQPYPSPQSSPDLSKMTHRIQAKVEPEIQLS
Chain of UniProt Q96CS3 (Q96CS3 whole entry, looked up): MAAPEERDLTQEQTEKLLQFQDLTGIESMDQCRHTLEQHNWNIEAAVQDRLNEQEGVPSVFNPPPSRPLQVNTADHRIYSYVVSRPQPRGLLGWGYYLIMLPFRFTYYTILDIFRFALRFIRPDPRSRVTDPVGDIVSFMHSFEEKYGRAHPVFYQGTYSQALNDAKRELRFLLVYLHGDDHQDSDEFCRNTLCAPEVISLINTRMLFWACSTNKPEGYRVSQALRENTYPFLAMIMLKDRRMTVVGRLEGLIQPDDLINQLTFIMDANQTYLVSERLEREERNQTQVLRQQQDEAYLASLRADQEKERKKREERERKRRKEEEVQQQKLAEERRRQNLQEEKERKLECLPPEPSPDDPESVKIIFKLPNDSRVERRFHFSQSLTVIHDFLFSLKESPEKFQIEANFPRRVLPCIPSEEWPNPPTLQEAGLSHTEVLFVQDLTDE
Chain of UniProt Q9BPY3 (Q9BPY3 whole entry, looked up): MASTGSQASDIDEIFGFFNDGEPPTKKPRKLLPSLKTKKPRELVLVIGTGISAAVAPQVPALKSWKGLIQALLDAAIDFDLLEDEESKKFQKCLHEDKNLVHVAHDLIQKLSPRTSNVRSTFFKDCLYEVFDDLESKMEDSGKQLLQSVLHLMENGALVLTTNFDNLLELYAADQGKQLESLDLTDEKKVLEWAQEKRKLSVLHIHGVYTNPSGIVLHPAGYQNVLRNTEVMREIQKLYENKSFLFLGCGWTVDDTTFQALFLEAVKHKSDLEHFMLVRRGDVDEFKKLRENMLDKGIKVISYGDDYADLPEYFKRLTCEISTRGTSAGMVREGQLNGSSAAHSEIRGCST
Chain of UniProt P32519 (P32519 whole entry, looked up): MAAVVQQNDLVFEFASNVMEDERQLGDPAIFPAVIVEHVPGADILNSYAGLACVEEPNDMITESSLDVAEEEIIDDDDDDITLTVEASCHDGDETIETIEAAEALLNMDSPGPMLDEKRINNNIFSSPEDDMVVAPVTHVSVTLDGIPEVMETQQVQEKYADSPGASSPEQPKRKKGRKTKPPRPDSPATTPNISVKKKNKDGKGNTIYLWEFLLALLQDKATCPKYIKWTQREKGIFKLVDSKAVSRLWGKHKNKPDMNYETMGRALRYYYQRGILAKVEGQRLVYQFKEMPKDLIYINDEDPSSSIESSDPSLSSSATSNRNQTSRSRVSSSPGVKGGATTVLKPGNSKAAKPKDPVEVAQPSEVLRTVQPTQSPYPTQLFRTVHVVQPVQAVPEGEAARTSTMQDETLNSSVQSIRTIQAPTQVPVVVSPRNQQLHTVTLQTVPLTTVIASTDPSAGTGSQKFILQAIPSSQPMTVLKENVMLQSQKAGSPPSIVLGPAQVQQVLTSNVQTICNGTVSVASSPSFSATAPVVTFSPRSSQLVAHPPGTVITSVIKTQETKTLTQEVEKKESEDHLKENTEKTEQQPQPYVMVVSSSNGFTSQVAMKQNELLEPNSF
Chain of UniProt Q6P3W2 (Q6P3W2 whole entry, looked up): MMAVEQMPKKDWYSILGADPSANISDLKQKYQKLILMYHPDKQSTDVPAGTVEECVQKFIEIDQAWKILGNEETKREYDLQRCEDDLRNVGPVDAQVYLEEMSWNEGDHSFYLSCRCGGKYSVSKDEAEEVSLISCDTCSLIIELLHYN
Chain of UniProt O60573 (O60573 whole entry, looked up): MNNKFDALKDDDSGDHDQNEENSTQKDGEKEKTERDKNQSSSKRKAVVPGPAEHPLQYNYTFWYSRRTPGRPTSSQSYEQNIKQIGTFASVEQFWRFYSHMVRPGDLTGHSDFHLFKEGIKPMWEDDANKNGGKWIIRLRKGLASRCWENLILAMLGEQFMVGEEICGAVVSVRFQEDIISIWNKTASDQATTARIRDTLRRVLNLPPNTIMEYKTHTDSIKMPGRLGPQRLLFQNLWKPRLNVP
In the case of DHRS13 (UniProt Q6UX07), the log2 fold change is reported as -0.034 (inactive). CTNNB1 (UniProt P35222) was tested, and the log2 fold change was 0.078 (inactive). DOCK8 (UniProt Q8NF50) was tested, and the log2 fold change was -0.402 (inactive). EIF4G3 isoform 3 (UniProt O43432) was tested, and the log2 fold change was -0.02 (inactive). For DCP2 (UniProt Q8IU60), the log2 fold change was -0.045 (inactive). In the case of EIF2AK1 (UniProt Q9BQI3), the log2 fold change is reported as -0.024 (inactive). For FAF2 (UniProt Q96CS3), the log2 fold change was -0.011 (inactive). ELF1 (UniProt P32519) was tested, and the log2 fold change was -0.038 (inactive). For DNAJC24 (UniProt Q6P3W2), the log2 fold change was 0.01 (inactive). EXOSC10 (UniProt Q01780) was tested, and the log2 fold change was -0.441 (inactive). DNAH5 (UniProt Q8TE73) was tested, and the log2 fold change was 0.057 (inactive). For FAM118B (UniProt Q9BPY3), the log2 fold change was 0.046 (inactive). With EIF4E2 (UniProt O60573) the log2 fold change was -0.087 (inactive).
